In PubChem BioAssay:
For some assays here: Results with a measured potency or affinity are listed apart. Activity calls are given as the source filed them.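 Rule for the calls, unless noted: active = compound raising the membrane signal above positive-control mean plus 3 SD in both repeats, and a primary screen hit; inactive = the rest.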

Assays:
[1] = system: TRPC4 beta (transient receptor potential cation channel C4), mouse; experiment: activators of mouse TRPC4 channel, confirmation, cell-based, Fluo4 calcium, HEK293 TRPC4beta/mu-opioid, duplicates, 10 µM (AID 2426;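 active = fluorescence ratio normalized to control raised more than 50% in primary screen plus both repeat runs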); conditions: Fluo4 calcium fluorescence, at 10 µM; active compounds read high
[2] = system: transient receptor potential cation channel C4 beta (TRPC4), mouse; experiment: activators of mouse TRPC4 channel, confirmation, cell-based, second round, Fluo4, HEK293 TRPC4beta/mu-opioid, 1 µM (AID 2461;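 active = primary screen active and over 50% activation in each of two duplicate runs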); conditions: Fluo4 calcium fluorescence, at 1 µM; active compounds read high
[3] = system: TRPC4 (transient receptor potential cation channel C4 beta), mouse; experiment: positive allosteric modulators of mouse TRPC4, confirmation, cell-based, second round, Fluo-4, HEK293 TRPC4beta/mu-opioid, 1 µM (AID 2554;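 active = primary screen hit whose fluorescence ratio, in both repeats, exceeds the weak agonist control mean by 3 SD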); conditions: DAMGO EC20, Fluo-4 calcium flux, at 1 µM; active compounds read high
[4] = system: TRPC4 beta (transient receptor potential cation channel C4), mouse; experiment: positive allosteric modulators of mouse TRPC4, confirmation, cell-based, Fluo-4, HEK293 TRPC4beta/mu-opioid (AID 2555;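 active = primary screen hit whose calcium fluorescence ratio, in both repeats, exceeds the weak agonist control mean by 3 SD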); conditions: DAMGO EC20, Fluo-4 calcium flux, at 10 µM; active compounds read high
[5] = biological target: Short transient receptor potential channel 4 (Mus musculus) (UniProt Q9QUQ5); experiment: inhibitors of mouse TRPC4 channel, confirmation, cell-based, Fluo4, HEK293 TRPC4beta/mu-opioid (AID 2636;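 active = calcium signal cut by more than 3 SD below the full-agonist control yet still positive, in both repeats and the earlier primary screen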); conditions: DAMGO, Fluo4 calcium flux, at 10 µM; active compounds read high
Chain of Short transient receptor potential channel 4 (Mus musculus) (Q9QUQ5 whole entry, looked up): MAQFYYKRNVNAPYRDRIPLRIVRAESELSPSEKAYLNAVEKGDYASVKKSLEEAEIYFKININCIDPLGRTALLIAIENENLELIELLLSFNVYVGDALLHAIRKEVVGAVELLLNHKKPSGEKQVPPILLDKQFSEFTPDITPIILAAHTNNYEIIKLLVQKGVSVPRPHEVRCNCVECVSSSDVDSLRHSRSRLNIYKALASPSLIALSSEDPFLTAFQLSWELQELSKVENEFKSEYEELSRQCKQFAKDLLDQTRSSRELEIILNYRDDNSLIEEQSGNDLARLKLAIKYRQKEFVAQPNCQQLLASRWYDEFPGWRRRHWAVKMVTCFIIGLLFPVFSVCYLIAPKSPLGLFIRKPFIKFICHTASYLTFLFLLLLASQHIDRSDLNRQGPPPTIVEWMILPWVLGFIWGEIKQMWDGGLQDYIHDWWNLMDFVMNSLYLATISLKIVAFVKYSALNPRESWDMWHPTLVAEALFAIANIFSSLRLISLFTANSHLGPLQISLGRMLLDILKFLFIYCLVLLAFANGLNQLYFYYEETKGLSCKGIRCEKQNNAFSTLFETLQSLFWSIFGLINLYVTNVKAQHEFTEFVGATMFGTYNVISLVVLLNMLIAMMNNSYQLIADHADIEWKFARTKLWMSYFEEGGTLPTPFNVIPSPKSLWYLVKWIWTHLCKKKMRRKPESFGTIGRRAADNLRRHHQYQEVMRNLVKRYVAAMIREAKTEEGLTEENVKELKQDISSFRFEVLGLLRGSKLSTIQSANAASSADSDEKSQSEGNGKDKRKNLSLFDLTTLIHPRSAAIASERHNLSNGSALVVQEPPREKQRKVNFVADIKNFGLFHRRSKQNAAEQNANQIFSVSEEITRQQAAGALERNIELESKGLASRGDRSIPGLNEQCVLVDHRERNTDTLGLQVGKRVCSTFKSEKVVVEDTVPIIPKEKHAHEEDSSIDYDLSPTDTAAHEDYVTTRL

[6] = biological target: Short transient receptor potential channel 4 (Mus musculus) (UniProt Q9QUQ5); experiment: inhibitors of mouse TRPC4 channel, confirmation, cell-based, second round, Fluo4, HEK293 TRPC4beta/mu-opioid, 1 µM (AID 2637;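 active = calcium signal ratio cut to more than 3 SD under the fully stimulated control mean yet still positive, in both repeats and the primary screen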;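 for inhibition: percent of integrated ratio relative to wells lacking test compound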); conditions: Fluo4 calcium flux, DAMGO, at 1 µM; active compounds read high
[7] = biological target: Short transient receptor potential channel 4 (Mus musculus) (UniProt Q9QUQ5); experiment: mouse TRPC4 channel activators, dose response, cell-based, HEK293 TRPC4/mu-opioid, Fluo-4 calcium (AID 434937;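 active = primary screen activator hit with a dose response curve and TRPC4 channel activation at any tested dose; inactive = no activation, no dose response, or not a primary hit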)
[8] = biological target: Short transient receptor potential channel 4 (Mus musculus) (UniProt Q9QUQ5); experiment: TRPC4 positive allosteric modulators, dose response, cell-based, HEK293 TRPC4/mu-opioid, Fluo-4 calcium, EC20 DAMGO (AID 434941;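 active = earlier screen potentiator hit that boosts the TRPC4 ion channel at some dose, with a dose response; inactive = no potentiation, no dose response, or not a prior hit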;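 note: calcium entry triggered by an EC20 dose of DAMGO at the co-expressed mu-opioid receptor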)
[9] = biological target: Short transient receptor potential channel 6 (Mus musculus) (UniProt Q61143); experiment: inhibition of mouse TRPC6 channel, confirmation, selectivity assay for TRPC4 inhibitor project, cell-based, HEK293, membrane potential dye, duplicate (AID 434948;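 active = active in primary screen and both duplicates, each dropping signal beyond three positive-control SD with fluorescence still positive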); conditions: HEK293 TRPC6, membrane potential dye fluorescence, at 10 µM; inhibition: active compounds read high, stimulated with maximal-effect acetylcholine unless noted; outcome: stimulated with maximal-effect acetylcholine unless noted
Chain of Short transient receptor potential channel 6 (Mus musculus) (Q61143 whole entry, looked up): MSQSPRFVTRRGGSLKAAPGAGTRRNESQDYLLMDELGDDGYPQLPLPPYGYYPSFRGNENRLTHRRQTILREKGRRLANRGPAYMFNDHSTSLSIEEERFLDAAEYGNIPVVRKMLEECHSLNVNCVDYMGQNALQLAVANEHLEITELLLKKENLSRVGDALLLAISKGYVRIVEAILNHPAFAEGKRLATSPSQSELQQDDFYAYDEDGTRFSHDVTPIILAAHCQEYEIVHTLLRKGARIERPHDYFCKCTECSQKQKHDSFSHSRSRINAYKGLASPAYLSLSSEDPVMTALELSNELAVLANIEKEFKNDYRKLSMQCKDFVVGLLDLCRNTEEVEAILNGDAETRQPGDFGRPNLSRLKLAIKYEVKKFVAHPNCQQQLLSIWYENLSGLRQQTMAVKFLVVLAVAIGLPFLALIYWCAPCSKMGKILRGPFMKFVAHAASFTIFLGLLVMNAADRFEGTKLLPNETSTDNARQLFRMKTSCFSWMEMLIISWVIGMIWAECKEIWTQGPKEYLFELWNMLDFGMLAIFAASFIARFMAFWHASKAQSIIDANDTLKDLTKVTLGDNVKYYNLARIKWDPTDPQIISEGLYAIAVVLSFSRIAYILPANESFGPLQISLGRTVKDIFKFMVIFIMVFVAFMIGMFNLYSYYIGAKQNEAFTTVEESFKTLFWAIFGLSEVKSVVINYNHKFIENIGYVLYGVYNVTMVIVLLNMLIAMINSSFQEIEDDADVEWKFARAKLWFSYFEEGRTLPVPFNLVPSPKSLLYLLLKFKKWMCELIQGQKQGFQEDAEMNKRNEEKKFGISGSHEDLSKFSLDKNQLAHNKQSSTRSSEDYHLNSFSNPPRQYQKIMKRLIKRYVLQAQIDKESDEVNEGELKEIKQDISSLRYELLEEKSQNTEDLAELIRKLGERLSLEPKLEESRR

[10] = biological target: Short transient receptor potential channel 6 (Mus musculus) (UniProt Q61143); experiment: activation of mouse TRPC6 channel, confirmation, selectivity assay for TRPC4 activator project, cell-based, HEK293, membrane potential dye, duplicate (AID 434950;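 active = membrane potential signal rise above negative control mean plus 3 SD in both duplicates, also active in the earlier TRPC4 screen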); conditions: HEK293 TRPC6, membrane potential fluorescence, at 10 µM; active compounds read high
[11] = biological target: Short transient receptor potential channel 6 (Mus musculus) (UniProt Q61143); experiment: TRPC6 potentiation by TRPC4 potentiator hits, confirmation, selectivity assay for TRPC4 potentiator project, HEK293 cells, membrane potential dye, duplicate (AID 434952); conditions: HEK293 TRPC6, membrane potential dye fluorescence, at 10 µM; maximal acetylcholine added after compound unless noted
[12] = biological target: Short transient receptor potential channel 4 (Mus musculus) (UniProt Q9QUQ5); experiment: calcium flux activators in TRPC4/5HT1a cells, counter-screen for TRPC4 activator project, cell-based, second counter screen, HEK293 TRPC4/5HT1a, Fluo-4 (AID 434977;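 active = calcium signal rise above buffer-control mean plus 5 SD in both duplicates, and also a hit in the primary screen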); conditions: Fluo-4 calcium flux, at 10 µM; active compounds read high
[13] = calcium flux inhibitors in TRPC4/5HT1a cells, confirmation, counter-screen for TRPC4 inhibitor project, cell-based, second counter screen, HEK293 TRPC4/5HT1a, Fluo-4 (AID 434978;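 active = primary screen active whose calcium signal fell more than 3 SD beyond the full-serotonin control mean in both duplicate plates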;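 for outcome: serotonin given first at submaximal then at maximal dose after compound preincubation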); conditions: Fluo-4 calcium flux, at 10 µM; inhibition: active compounds read high, serotonin added to trigger calcium flux unless noted; outcome: serotonin added to trigger calcium flux unless noted
[14] = system: TRPC4 (mouse), co-expressed with 5HT1a in HEK293; experiment: calcium flux potentiators in TRPC4/5HT1a cells, confirmation, counter-screen for TRPC4 potentiator project, cell-based, second counter screen, HEK293 TRPC4/5HT1a, Fluo-4 (AID 434979;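 active = signal rise over 3 SD above mean of control wells given weak agonist, in both repeats and first screen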); conditions: Fluo-4 calcium flux, at 10 µM; outcome: serotonin added at its EC20 dose unless noted; potentiation: active compounds read high, serotonin added at its EC20 dose unless noted
[15] = calcium flux activation in mu-opioid HEK293 cells, confirmation, counter-screen for TRPC4 activator project, cell-based, HEK293 mu-opioid receptor line (AID 449723;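 active = hit in primary screen, with calcium signal over 5 SD above buffer well mean in both duplicates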;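 note: counter screen cells carry the mu-opioid receptor alone and lack TRPC4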); conditions: Fluo-4 calcium fluorescence, at 10 µM; active compounds read high
[16] = calcium flux enhancement in mu-opioid HEK293 cells, confirmation, counter-screen for TRPC4 allosteric potentiator project, cell-based, HEK293 mu-opioid receptor line (AID 449724;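 active = calcium signal rise more than 3 SD above the low-dose agonist control mean, in both duplicate plates and the primary screen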); conditions: Fluo-4 calcium flux, at 10 µM; compound added before EC20 DAMGO stimulus unless noted
[17] = biological target: Short transient receptor potential channel 4 (Mus musculus) (UniProt Q9QUQ5); experiment: mouse TRPC4 channel inhibitors, dose response, cell-based, HEK293 TRPC4/mu-opioid, Fluo-4 calcium (AID 434942;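 active = primary screen inhibitor hit that blocks the TRPC4 channel at some tested dose, yielding a dose curve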)

COc1ccc(Br)cc1CN1CCN(C(=O)Cc2ccccc2)CC1
inactive: outcome [1] | outcome [2] | outcome [3] | outcome [4] | outcome [6] | outcome [7] | outcome [8] | outcome [9] | outcome [10] | outcome [11] | outcome [12] | outcome [14] | outcome [15] | outcome [16]
active: inhibition [5] 89% | inhibition [13] 20.6%

O=C(c1cccc(C(F)(F)F)c1)C1CCCN(Cc2ccccc2O)C1 (centres undefined)
active: inhibition [5] 87% | inhibition [13] 24.6%
inactive: outcome [1] | outcome [2] | outcome [3] | outcome [4] | outcome [6] | outcome [7] | outcome [8] | outcome [9] | outcome [10] | outcome [11] | outcome [12] | outcome [14] | outcome [15] | outcome [16]

COc1ccc(O)c(CN2CCCC(C(=O)c3sccc3C)C2)c1 (centres undefined)
active: inhibition [5] 92% | inhibition [13] 29.4%
inactive: outcome [1] | outcome [2] | outcome [3] | outcome [4] | outcome [6] | outcome [7] | outcome [8] | outcome [9] | outcome [10] | outcome [11] | outcome [12] | outcome [14] | outcome [15] | outcome [16]

O=C(CN1CCCC1)Nc1ccc(Cl)cc1C(=O)c1ccccc1
inactive: outcome [1] | outcome [2] | outcome [3] | outcome [4] | outcome [6] | outcome [7] | outcome [8] | outcome [9] | outcome [10] | outcome [11] | outcome [12] | outcome [14] | outcome [15] | outcome [16]
active: inhibition [5] 90% | inhibition [13] 21.8%

Cc1ccc(CN2C3CCCC2CC(NC(=S)NCc2ccccc2)C3)cc1 (centres undefined)
inactive: outcome [1] | outcome [2] | outcome [3] | outcome [4] | outcome [6] | outcome [7] | outcome [8] | outcome [9] | outcome [10] | outcome [11] | outcome [12] | outcome [14] | outcome [15] | outcome [16]
active: inhibition [5] 88% | inhibition [13] 36.3%

COc1ccc(C)cc1NC1=NC(C)(C)CS1
inactive: outcome [1] | outcome [2] | outcome [3] | outcome [4] | outcome [7] | outcome [8] | outcome [9] | outcome [10] | outcome [11] | outcome [12] | outcome [13] | outcome [14] | outcome [15] | outcome [16]
active: inhibition [5] 89% | inhibition [6] 42%

CC(=O)OC1(c2ccccc2)CCN(C2CCCCC2)CC1C (centres undefined)
inactive: outcome [1] | outcome [2] | outcome [3] | outcome [4] | outcome [6] | outcome [7] | outcome [8] | outcome [9] inactive [setting not given] | outcome [10] | outcome [11] inactive [setting not given] | outcome [12] | outcome [13] inactive [setting not given] | outcome [14] inactive [setting not given] | outcome [15] | outcome [16] inactive [setting not given]
active: inhibition [5] 91%

CCOC(=O)C(O)(c1ccc(NC(=S)NC(=O)c2ccc(Cl)cc2Cl)c(C)c1)C(F)(F)F (centres undefined)
active: potentiation [4] 31% | potentiation [14] 28.1%
inactive: outcome [1] | outcome [2] | outcome [3] | outcome [5] | outcome [6] | outcome [7] | outcome [17] | outcome [9] | outcome [10] | outcome [11] | outcome [12] | outcome [13] | outcome [15] | outcome [16]

N=c1n(CCO)c2ccccc2n1Cc1ccccc1
active: inhibition [5] 86% | inhibition [6] 48% | inhibition [13] 42.9%
inactive: outcome [1] | outcome [2] | outcome [3] | outcome [4] | outcome [7] | outcome [8] | outcome [9] | outcome [10] | outcome [11] | outcome [12] | outcome [14] | outcome [15] | outcome [16]

Cc1ccsc1C(=O)C1CCCN(Cc2ccccc2O)C1 (centres undefined)
inactive: outcome [1] | outcome [2] | outcome [3] | outcome [4] | outcome [6] | outcome [7] | outcome [8] | outcome [9] | outcome [10] | outcome [11] | outcome [12] | outcome [14] | outcome [15] | outcome [16]
active: inhibition [5] 84% | inhibition [13] 44.9%

O=C(c1ccc(Cl)cc1)C1CCCN(C2CCSCC2)C1 (centres undefined)
active: inhibition [5] 86% | inhibition [6] 64% | inhibition [13] 31.4%
inactive: outcome [1] | outcome [2] | outcome [3] | outcome [4] | outcome [7] | outcome [8] | outcome [9] | outcome [10] | outcome [11] | outcome [12] | outcome [14] | outcome [15] | outcome [16]

COc1ccc2[nH]cc(CCN(C)C)c2c1
inactive: outcome [1] | outcome [2] | outcome [4] | outcome [5] | outcome [6] | outcome [7] | outcome [17] | outcome [9] inactive [setting not given] | outcome [10] | outcome [11] inactive [setting not given] | outcome [12] | outcome [13] inactive [setting not given] | outcome [14] inactive [setting not given] | outcome [15] | outcome [16] inactive [setting not given]
active: potentiation [3] 7%

CCN1CCN(Cc2cc(Br)ccc2O)CC1
active: potentiation [3] 19% | potentiation [4] 22% | potentiation [14] 16.8%
inactive: outcome [1] | outcome [2] | outcome [5] | outcome [6] | outcome [7] | outcome [17] | outcome [9] | outcome [10] | outcome [11] | outcome [12] | outcome [13] | outcome [15] | outcome [16]

COc1cccc(O)c1CN1CCCC(C(=O)c2sccc2C)C1 (centres undefined)
active: inhibition [5] 94% | inhibition [6] 40% | inhibition [13] 29.8%
inactive: outcome [1] | outcome [2] | outcome [3] | outcome [4] | outcome [7] | outcome [8] | outcome [9] | outcome [10] | outcome [11] | outcome [12] | outcome [14] | outcome [15] | outcome [16]
